High-throughput results: PubChem BioAssay, National Center for Advancing Translational Sciences (NCATS)
A selection: hits, their analogues and other compounds. The true share with any hit is near 5.7%.
Gal4-VP16 FLuc: Gal4-VP16 reporter inhibition counter-screen. Drosophila S2 Gal4-VP16 UAS-luciferase, luminescence, 20 h. Potency, µM (series often up to 53.6 µM), for inactives: at the highest dose activity, negative = inhibition, most hits filed as inhibitors. hit rate 3.5% among 310,000;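 further: Gal4-VP16 expression switched on by copper sulfate through the metallothionein promoter; nearly all actives have a fitted effect of over 50% in size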
B2AR arrestin: agonists driving beta-arrestin recruitment to human beta2-adrenergic receptor; beta-arrestin recruitment to beta2AR, cell-based reporter; Potency, µM (top dose mostly 46.1 µM), for inactives: at the highest dose activation, usual class: activators; AID 492947; P07550; hit rate 0.02% among 330,000;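 further: 0% = DMSO controls and full agonism = EC100 isoproterenol or metaproterenol; nearly all actives have a fitted effect of over 65% in size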
NPSR antagonist: antagonists of human neuropeptide S receptor cAMP signaling. Potency, µM (titrated, usually from 38.3 µM), without a hit: top-dose activity change, negative = inhibition, usual class: inhibitors. AID 1461. Q6W5P4. CHO-NPSR cells, cAMP TR-FRET, antagonist mode. hit rate 1% among 220,000; further: nearly all actives have a fitted effect of over 50% in size
RORgamma inh: ROR gamma (mouse) transcription inhibition. P51450. Drosophila S2 Gal4-RORgamma UAS-luciferase reporter, 20 h. Potency, µM (doses to about 53.6 µM), for inactives: at the top dose activity change, negative = inhibition, actives largely listed as inhibitors. hit rate 5.4% among 310,000. AID 2551; further: nearly all actives have a fitted effect of over 60% in size
Target sequence (P51450 whole entry, looked up, the tested form may be a part): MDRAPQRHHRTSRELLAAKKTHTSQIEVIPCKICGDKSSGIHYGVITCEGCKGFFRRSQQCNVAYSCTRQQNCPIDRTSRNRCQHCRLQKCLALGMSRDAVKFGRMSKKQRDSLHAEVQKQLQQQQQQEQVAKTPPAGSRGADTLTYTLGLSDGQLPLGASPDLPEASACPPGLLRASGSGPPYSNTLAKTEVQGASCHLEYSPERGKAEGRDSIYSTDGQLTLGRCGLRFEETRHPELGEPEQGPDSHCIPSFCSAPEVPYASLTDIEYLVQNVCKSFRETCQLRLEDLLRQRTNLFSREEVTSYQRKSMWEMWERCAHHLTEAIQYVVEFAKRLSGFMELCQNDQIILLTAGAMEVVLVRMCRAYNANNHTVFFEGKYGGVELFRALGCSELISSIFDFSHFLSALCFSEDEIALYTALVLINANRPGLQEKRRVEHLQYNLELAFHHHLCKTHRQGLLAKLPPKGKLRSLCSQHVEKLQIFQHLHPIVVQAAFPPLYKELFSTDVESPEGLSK
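Luciferase reporter read in Schneider cells carrying Gal4-RORγ (mouse) and UAS-Photinus luciferase; cells given compound 1 h before 700 uM copper sulfate induction, then incubated 20 h at ambient temperature.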
Numbers without * were called inactive; ? = inconclusive; · = not tested or not shown; [ ] = another dose, or the depositor's remark. The call rests on the fitted dose curve; in most records, active means well fitted curve in the direction sought with a large enough effect; inconclusive means small, poorly fitted or top-dose-only effect, or another doubt; inactive means no such curve, though single readings can be large; an effect the other way counts as inactive or inconclusive. Unless noted, on the % scale 0 is the no-effect control and ±100 the full control effect; potency means the concentration at half of the fitted maximal effect.

SMILES	Gal4-VP16 FLuc	B2AR arrestin	NPSR antagonist	RORgamma inh
CCOCCCNC(=O)C(NC(=O)Cc1cccs1)c1ccc(Cl)cc1 (stereo unspecified)	13µM*	0%	1%	?
COCC(=O)N1CCC2(CC1)CN(c1ccccc1)C2	0%	·	·	8%
COc1ccc(-c2csc(NC(=S)NC(=O)c3cc4ccccc4o3)n2)cc1Br	-5%	0%	·	-16%
Fc1ccc(NC(=S)N/N=C/c2ccc(F)c(F)c2)cc1	3.2µM*	?	-45%	0.71µM*
CN(C)c1nc(=NCc2ccco2)ss1	?	2.2µM*	?	?
Cc1cc(Br)ccc1SCC(=O)N1CCN(S(=O)(=O)c2ccccc2)CC1	7.1µM*	10%	·	?
CSCC[C@H](NC(=O)[C@H](CC(C)C)NC(=O)[C@@H]1CCCN1C(=O)[C@H](Cc1ccccc1)NC(=O)[C@H](Cc1ccccc1)NC(=O)[C@H](CCC(N)=O)NC(=O)[C@H](CCC(N)=O)NC(=O)[C@@H]1CCCN1C(=O)[C@H](CCCCN)NC(=O)[C@@H]1CCCN1C(=O)[C@@H](N)CCCN=C(N)N)C(N)=O	-8%	·	·	0%
Cc1ccccc1/C=N/n1c(C2CCCCC2)n[nH]c1=S	?	0%	·	16µM*
O=c1c2ccccc2nc2c3ccccc3c(NCCN3CCOCC3)nn12	20µM*	0%	-1%[46.1 µM]	13µM*
C/C(CC(=O)NC1CCCC1)=N\NC(=O)C1CCCCC1	-3%	0%	-10%	16µM*
O=C(c1nnsc1S(=O)(=O)c1ccc(Cl)cc1)N1CCOCC1	10µM*	0%	-37%	2.8µM*
Cc1csc(NC(=O)c2cnc3ccccc3n2)n1	?	0%	·	11µM*
COc1ccc(Cl)cc1NC(=S)N1CCCCCC1	-30%	0%	·	?
CC(C)(C)c1ccc(C(=O)Nc2ncn[nH]2)cc1	?	-1%	4%	4µM*
COc1ccc(Oc2ncc3nc(-c4ccc(OC)cc4)c(=O)n(C4CC4)c3n2)cc1	-7%	·	·	-34%
Cc1ccc(/C(=N/Nc2nc3ccccc3s2)C2=C(O)c3ccccc3C2=O)cc1	?	0%	-33%	4.5µM*
O=C(O)CCC(=O)c1cccc2ccccc12	0%	0%	-10%[46.1 µM]	-33%
Brc1ccc(NC2=Nc3ccccc3CC2)cc1	?	0%	-2%[46.1 µM]	?
COc1ccc(C2C3=C(N=C4SCC(=O)N42)c2ccccc2CC3)cc1OC (stereo unspecified)	14%	0%	-19%[46.1 µM]	-4%
COc1ccc(NC(=S)NC(NC(=O)C(C)C)C(Cl)(Cl)Cl)c([N+](=O)[O-])c1 (stereo unspecified)	?	0%	-18%[46.1 µM]	18µM*
Cc1ccc(/C=C2\C(=N)N3N=C(CC(=O)N4CCOCC4)SC3=NC2=O)o1	-3%	0%	·	-13%
Cc1ccc2c(c1)C1(C=CC(=O)C=C1)CC(=O)N2C	4%	·	·	-13%
Oc1ccccc1-c1cc(-c2cccc(F)c2)n[nH]1	?	0%	-10%[46.1 µM]	?
CN(C)c1ccc(NC(=S)c2ccc3ccccc3n2)cc1	?	?	·	6.3µM*
COc1ccc(-c2cn[nH]c2-c2ccc(OCc3ccc(F)cc3)cc2O)cc1OC	3.5µM*	-1%	-51%	1.6µM*
SMILES	Gal4-VP16 FLuc	B2AR arrestin	NPSR antagonist	RORgamma inh
CC(=O)c1cccc(NC(=S)NC(=O)c2cncc(Br)c2)c1	18µM*	-1%	·	10µM*
O=C(NC(=S)Nc1ccc(Cl)cc1)c1ccccc1	?	?	?	20µM*
COc1cc(NC(=O)c2cccs2)c(OC)cc1NC(=O)CCC(=O)Nc1ccc2ncccc2c1	?	0%	8%	?
COc1ccc2c(c1)O[C@@H](c1cccc(C(F)(F)F)c1)[C@H](OC(=O)NS(=O)(=O)c1ccc(F)cc1)C2=O	6%	·	·	19%
CC1=C(C(=O)OCc2ccccc2)C(c2ccc3ccccc3c2)NC(=O)N1CCCCCC(=O)O (stereo unspecified)	-1%	0%	-48%	7.9µM*
O=C(c1cc(COc2ccc3ncccc3c2)on1)N1CCC[C@H]1CO	5µM*	4%	·	?
C=C(C)[C@@H]1CC=C(CN2CCC(CCOC)(C(=O)OCC)CC2)CC1	0%	0%	-6%	-1%
CCCCOCCOCCOCc1cc2c(cc1CCC)OCO2	-9%	·	·	6%[10 µM]
O=C(N/N=C\c1cn(-c2ccccc2)nc1-c1ccccc1)c1ccc(Br)o1	4µM*	-1%	-29%[46.1 µM]	1.4µM*
COc1ccc2nc(N/C(N)=N/C(=S)Nc3cccc(C)c3)nc(C)c2c1	4.5µM*	0%	-2%	3.5µM*
COc1cccc(/C=N/NC(=O)c2cc3c(OC)cccc3[nH]2)c1O	2.2µM*	-1%	10%	0.79µM*
COc1ccccc1N1CCN(S(=O)(=O)CCNC(=O)C23CC4CC(CC(C4)C2)C3)CC1	-22%	0%	·	14%
Cn1c(O)c(N=NC(=S)Nc2ccccc2F)c2cc(S(=O)(=O)N3CCOCC3)ccc21	2µM*	5%	-38%	0.32µM*
O=C(NCCC1=CCCCC1)c1ccc(-n2cncn2)c([N+](=O)[O-])c1	·	6%	·	·
CCOC(=O)CSc1cc(-c2ccccc2)nc2ncnn12	11µM*	0%	-6%	-75%
CC(C)(CO)CNC(=O)CCc1nnc(-c2ccc(-c3ccccc3)cc2)o1	-15%	0%	·	-43%
CC(C)(C)C(=O)NCCCC(=O)O	29%	·	·	2%
COCC(=O)N1CCC2(CC1)CN(C(=O)Nc1cccc(C#N)c1)C2	6%	·	·	7%
C=C[C@@]1(C)C[C@H](OC(=O)CSC(C)(C)CNC(=O)[C@@H](N)C(C)C)[C@@]2(C)C(C)CC[C@@]3(CCC(=O)[C@@H]32)[C@H](C)[C@H]1O (stereo partly specified)	-3%	·	·	-1%
CN(CC(=O)Nc1ccccc1C(F)(F)F)C(=O)CSc1nnc(-c2ccncc2)n1C	·	0%	·	·
COC(=O)Cc1ccc2sc(-c3ccccc3)nc2c1	16µM*	-2%	-14%	?
CC1CC(C)CN(C(=O)c2ccc3c(=O)n(Cc4ccc5c(c4)OCO5)c(=S)[nH]c3c2)C1 (stereo unspecified)	10µM*	0%	-27%[46.1 µM]	3.5µM*
O=C(c1ccco1)N1CCN(C(=O)c2cn(-c3ccccc3)nc2-c2ccc(F)cc2)CC1	·	0%	·	·
COc1ccc(COC(=O)N/N=C2/C[C@@H](O)[C@@H](O)[C@@H]3[C@@H]4C(=O)N(C(C)(C)C)C(=O)[C@H]4CC[C@@H]23)cc1	-9%[10 µM]	·	·	10%[10 µM]
CC(C)(C)c1ccc(S(=O)(=O)/C=C\C#N)cc1	0.79µM*	·	·	0.63µM*
CCC(CC)NC(=O)C1CC(=O)N(CCc2ccc(F)cc2)C1 (stereo unspecified)	-7%	0%	·	13%
CC(=O)c1ccc(NC(=S)Nc2ccc3[nH]c(=O)[nH]c3c2)cc1	5%	0%	11%	0%
COc1ccc(/C=N/NC(=S)Nc2ccccc2)cc1COc1ccc(F)cc1F	1µM*	0%	-28%	0.63µM*
O=C1CSC(c2ccc([N+](=O)[O-])cc2)N1c1ccc(O)cc1 (stereo unspecified)	-21%	0%	·	?
O=C(O)c1ccc(CN2C(=O)c3cccc4c([N+](=O)[O-])ccc(c34)C2=O)cc1	7.1µM*	0%	·	?
